Screening data as filed in PubChem.
APOBEC3G inh: blocks human APOBEC3G single-stranded DNA deamination | Q9HC16 | recombinant A3G, ssDNA deamination FAM/TAMRA fluorescence | inhibition, % at 20 µM | 0.28% of 330,000 active | AID 493012;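 active = inhibition of at least 40% at 20 µM, with no more than 30% in the related APOBEC3A deaminase screen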
Target sequence (Q9HC16 whole entry, looked up): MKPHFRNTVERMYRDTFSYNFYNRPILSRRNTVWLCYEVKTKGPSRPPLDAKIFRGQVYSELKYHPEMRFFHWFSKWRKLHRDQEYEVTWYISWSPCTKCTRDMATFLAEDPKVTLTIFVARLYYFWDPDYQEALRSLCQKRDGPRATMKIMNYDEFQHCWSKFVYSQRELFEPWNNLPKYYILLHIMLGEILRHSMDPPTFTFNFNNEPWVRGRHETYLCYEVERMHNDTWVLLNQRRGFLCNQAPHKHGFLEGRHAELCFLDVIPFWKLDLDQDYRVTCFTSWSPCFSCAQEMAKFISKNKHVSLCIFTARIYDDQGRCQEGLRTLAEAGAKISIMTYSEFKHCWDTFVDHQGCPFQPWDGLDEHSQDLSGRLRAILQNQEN
CendR NRP1 mod: alters CendR peptide binding to human NRP-1; O14786; 0.85% of 360,000 active; FAM-RPARPAR peptide binding to NRP-1, fluorescence polarization; inhibition, % at 25 µM;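 active = inhibition or corrected inhibition above about 18%, plus a signal ratio from 0.5 to 1.5, limit read from the data, passing the limit was not always enough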
MIN6 prolif: induces beta-cell replication in MIN6 cells. MIN6 cells proliferation, ATPlite luminescence, 48 h; cells starved in 0.2% serum; 100% = growth in 10% serum. proliferation, % at 10 µM. 0.29% of 330,000 active;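 active = compounds whose signal lies at least 3.5 SD above the mean of all wells on their plate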
VLA-4 inh: inhibition in a human VLA-4 binding assay; AID 2557; 0.2% of 330,000 active; P13612; VLA-4 expressing cells, ligand binding flow cytometry; inhibition, % (about 7 µM as worked out from the volumes in the protocol); in the data active = inhibition above about 50%
A3A deaminase: inhibitors of human APOBEC3A DNA deaminase. P31941. recombinant A3A, FAM/TAMRA ssDNA deamination fluorescence. inhibition, % at 20 µM. 0.41% of 330,000 active. AID 493011;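 active = at least 40% inhibition at 20 µM here, with at most 30% in a related deaminase screen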
Target sequence (P31941 whole entry, looked up): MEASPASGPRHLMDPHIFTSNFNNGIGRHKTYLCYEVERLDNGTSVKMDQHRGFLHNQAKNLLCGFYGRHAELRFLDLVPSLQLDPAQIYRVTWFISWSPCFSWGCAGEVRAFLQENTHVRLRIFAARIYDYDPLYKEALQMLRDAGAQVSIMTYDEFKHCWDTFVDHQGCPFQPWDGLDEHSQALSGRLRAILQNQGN
A number is an active result; – = inactive; · = not tested or not shown. Hits are enriched below; roughly 1.8% of the tested compounds scored in any of these assays.

SMILES	APOBEC3G inh	CendR NRP1 mod	MIN6 prolif	VLA-4 inh	A3A deaminase
CSc1cccc(CN2CCN(Cc3ccccc3)C(CCO)C2)c1 (centres undefined)	–	24	–	–	–
COc1ccc(-c2cc(C)no2)cc1S(=O)(=O)NCc1cccc(C)c1	–	35.6	–	–	–
O=C(NNc1ncnc2c1cnn2-c1ccc(F)cc1)c1ccco1	–	29	–	–	–
CN1CCN(C(=O)CCc2nnc3ccc(N4CCC5(CC4)OCCO5)nn23)CC1	–	–	–	–	–
COC(=O)N[C@@H]1C[C@H]2[C@@H]3CC[C@H]4C[C@@H](OC)CC[C@]4(C)[C@H]3CC[C@@]12C	–	–	–	–	–
COc1ccc(S(=O)(=O)NCCSCc2ccc(Cl)cc2)cc1NC(C)=O	–	–	–	·	–
COc1ccc(C)cc1NC(=O)c1ccc2c(c1)OCO2	–	–	–	–	–
Cc1ccc(C(=O)N[C@H](C(=O)NC2CCCCCCC2)C(C)C)cc1	–	–	–	–	–
COc1ccc(Cl)cc1S(=O)(=O)N1CCN(c2ccc(F)cc2)CC1	–	29.1	–	–	–
Cc1ccc(Cn2c(=N)n(CC(O)COc3ccccc3)c3ccccc32)cc1 (centres undefined)	–	24	–	–	–
Cc1ccc(-n2ncc3c(NNC(=O)c4ccco4)ncnc32)c(C)c1	–	–	–	–	–
O=C(Cn1ccc(NC(=O)OCc2ccccc2)nc1=O)NCCN1CCOCC1	–	38	–	–	–
COc1ccccc1NS(=O)(=O)c1cc(-c2cnc(C3CC3)o2)ccc1C	–	21.9	–	–	–
O=C(COc1ccc(Cl)cc1)Nc1cc(NC(=O)COc2ccc(Cl)cc2)cc(C(=O)O)c1	–	–	–	–	–
CCN1C(=O)/C(=C2\SC(=S)N(CCCOC)C2=O)c2ccccc21	–	–	–	–	–
CC(=O)c1cccc(S(=O)(=O)N2CCC(C(=O)O)(c3ccccc3)CC2)c1	–	24.5	–	–	–
ON=C1c2ccccc2-c2cc(Br)ccc21	·	–	·	·	·
CCOC(=O)c1ccc2ncc(C(=O)OCC)c(NCCN(C)C)c2c1	–	60	–	–	–
Cc1cccn2c(=O)c(C(=O)NC3CCCCC3C)c(O)nc12 (centres undefined)	–	43.5	–	–	–
CC(=O)Cn1c(=O)oc2ccccc21	–	–	–	–	–
CCOC(=O)n1cc(C(=O)c2ccccc2O)cn1	–	–	–	–	–
COc1ccc(C)cc1NC(=O)CSc1nnc2ccc(-c3cccnc3)nn12	–	–	–	–	–
O=[N+]([O-])c1nccn1CCCCCCN1CCOCC1	·	–	·	·	·
N#CCNC(=O)c1nn2c(C(F)(F)F)cc(-c3ccccc3)nc2c1Br	–	–	–	–	–
COC(=O)c1ccc(N2CCN(c3ccccc3)CC2)c(NC(=O)C2CC2)c1	–	–	–	–	–
SMILES	APOBEC3G inh	CendR NRP1 mod	MIN6 prolif	VLA-4 inh	A3A deaminase
CCC1(O)C(=O)OCc2c1cc1n(c2=O)Cc2cc3cc(O)ccc3nc2-1 (centres undefined)	·	45	·	·	·
Cc1ccc(S(=O)(=O)NCC(=O)OCC(=O)Nc2cccc(S(=O)(=O)N3CCOCC3)c2)cc1	–	–	–	–	–
C[C@H]1CCC[C@@]2(O[C@@H](CCO)C[C@@H](O)[C@@H]2O)O1	–	24.6	–	·	–
Cc1ccccc1N(C(=O)Cc1c[nH]c2ccccc12)C(C(=O)NC1CCCCC1)c1ccco1 (centres undefined)	–	–	–	–	–
O=C(NC1=NCCS1)C1CCN(S(=O)(=O)c2ccc(Cl)cc2)CC1	–	–	–	–	–
Cc1ccc(NC2=CC(=O)C(=O)c3ccccc32)cc1	–	–	–	–	–
CC1CN(C(=O)CCC(=O)NC2CCCCC2)c2ccccc2S1 (centres undefined)	–	–	–	–	–
CCOc1ccc(CN2CCN(Cc3c(C)nn(CC)c3C)CC2CCO)cc1 (centres undefined)	–	–	–	–	–
COc1ccc(Cl)cc1NC(=O)c1noc2c1CCCC2	–	–	7.6	–	–
O=C(CN1CCCC1)Nc1ccc(Br)cc1[N+](=O)[O-]	–	–	–	–	–
CN1CCN(S(=O)(=O)c2cccc(C(=O)Nc3ccccc3N3CCCCC3)c2)CC1	–	–	–	–	–
O=NN(CC(=O)NN=CC=Cc1ccccc1)CC(=O)NN=CC=Cc1ccccc1	·	–	·	·	·
Cc1cc(NC(=O)CN2C(=O)NC3(CCCCC3)C2=O)ccc1N1CCCC1	–	–	–	·	–
Cc1ccc(NC(=O)Nc2cc(Cl)ccc2C2COC(=O)C2=N)cc1 (centres undefined)	–	–	–	55.5	–
COCc1ccccc1Cn1cnc2c1c(=O)n(C)c(=O)n2C	–	35.4	–	–	–
CC1(c2nnc(-c3ccc(Cl)cc3)o2)CC(c2cccc(Cl)c2)=NO1 (centres undefined)	–	25	–	–	–
NC(=O)C1CCCN(C(=O)CCCNC(=O)c2ccc(Cl)cc2)C1 (centres undefined)	–	28	–	–	–
CC1C(O)=C(c2ccccc2)P(=O)(Cc2ccccc2)C1C (centres undefined)	·	–	·	·	·
COCC1CCN(Cc2nc(Cc3ccccc3Cl)no2)CC1	–	21	–	–	–
CCn1c(SCC(=O)c2ccccc2)nnc1-c1cccs1	–	31.8	–	–	–
CCOC(=O)C1(CCCc2ccccc2)CCN(C(=O)CN2CCOC2=O)CC1	–	–	–	–	–
Cc1cc2cc(CNC(=O)c3ccc(S(=O)(=O)N4CCCCC4)cc3)ccc2n1C	–	–	–	–	–
COc1ccc(OCc2nc(N)nc(Nc3cccc(C)c3C)n2)cc1	–	26	–	–	–
NS(=O)(=O)c1ccc(NC2=CC(=O)C(=O)c3ccccc32)cc1	–	31.3	–	–	–
CCOC(=O)/C=C/c1ccc2c(c1)S(=O)(=O)N(c1cccc(OC)c1)[C@H]2CC(=O)OCC	–	28.5	–	–	–
SMILES	APOBEC3G inh	CendR NRP1 mod	MIN6 prolif	VLA-4 inh	A3A deaminase
COc1ccc(CCNC(=O)COc2cccc(-n3cnnn3)c2)cc1	–	17.7	–	·	–
Cn1c(N)c(S(=O)(=O)N2CCN(c3ccccc3Cl)CC2)c(=O)n(C)c1=O	–	27	–	–	–
COc1ccccc1NC(=S)N(Cc1ccco1)Cc1cc2cccc(C)c2[nH]c1=O	–	40	–	–	–
CC1(C)OC2CC(=O)OCC23C1CC(=O)C1(C)C3CCC2(C)C(c3ccoc3)OC(=O)C3OC321 (centres undefined)	·	–	·	·	·
CCOC(=O)c1c(NC(=O)COC(=O)c2cccc([N+](=O)[O-])c2)sc(C(=O)N(C)C)c1C	·	–	·	·	·
CC(C)(O)[C@@H]1CC(=O)[C@]2(C)[C@H](CC[C@@]3(C)[C@H](c4ccoc4)OC(=O)[C@H]4O[C@]432)[C@@]1(C)/C=C\C(=O)O	–	26.5	–	–	–
O=C(NCCOc1ccccc1F)C1CCC(=O)N(CCc2cccc(F)c2)C1 (centres undefined)	–	–	–	–	–
